# The list is not random: actives were taken first. Their share in the collection is about 11%.
# FLuc inh = blocks purified firefly luciferase enzyme activity. purified P. pyralis luciferase, luminescence, biochemical. Potency, µM (top dose mostly 115 µM), actives largely listed as inhibitors. 2.5% of 76,000 active. AID 1347043; also: nearly all actives have a fitted effect of over 65% in size
# Target sequence (P08659 whole entry, looked up): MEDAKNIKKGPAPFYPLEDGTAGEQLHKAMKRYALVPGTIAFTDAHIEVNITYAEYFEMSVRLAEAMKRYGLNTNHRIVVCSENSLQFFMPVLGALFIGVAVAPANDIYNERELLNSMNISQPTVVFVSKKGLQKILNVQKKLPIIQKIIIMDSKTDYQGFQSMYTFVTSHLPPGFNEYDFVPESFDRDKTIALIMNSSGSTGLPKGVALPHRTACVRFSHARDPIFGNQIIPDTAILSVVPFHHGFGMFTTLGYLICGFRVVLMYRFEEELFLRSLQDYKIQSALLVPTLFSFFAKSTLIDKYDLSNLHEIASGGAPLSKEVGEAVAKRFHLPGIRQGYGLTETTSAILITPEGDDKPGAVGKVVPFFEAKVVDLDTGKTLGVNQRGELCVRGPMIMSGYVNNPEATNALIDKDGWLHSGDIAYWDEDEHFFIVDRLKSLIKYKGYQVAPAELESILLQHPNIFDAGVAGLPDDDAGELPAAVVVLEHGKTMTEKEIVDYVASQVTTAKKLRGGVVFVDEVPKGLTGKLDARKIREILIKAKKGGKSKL
#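 FLuc 10nM, D-luciferin 10uM, ATP 10uM, Mg acetate 10mM, Tris acetate pH 7.5, Tween/BSA; cpd qHTS; enzyme added last; CCD luminescence.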
# HEK293 tox = kills HEK 293 cells; HEK 293 viability, ATP luminescence (CellTiter-Glo), 48-72 h; Potency, µM (highest dose often 115 µM), inactives show at the top dose activity change, negative = cytotoxicity, actives largely listed as inhibitors; 6.6% of 94,000 active; also: nearly all actives have a fitted effect of over 60% in size
#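 qHTS cytotoxicity; HEK 293, 250 cells/well; compound pinned; 48 or 72 hr, 37 degree Celsius, 5% CO2, 95% humidity; CellTiter-Glo, 10 min RT; luminescence (ATP).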
# hNpr1 antagonist = blocks ANP-stimulated signaling of human Npr1 receptor | Potency, µM (doses to about 46.3 µM), inactives show top-dose activity change, negative = inhibition, most hits filed as inhibitors | HEK293 hNpr1 GloSensor cGMP, ANP-stimulated luminescence | 1.6% of 76,000 active | AID 1347048; calls by dose curve; also: nearly all actives have a fitted effect of over 60% in size
#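 Compound pre-incubated 30 min at room temperature on GloSensor-loaded HEK293 cells stably carrying hNpr1 and the pGS-40F cGMP biosensor. Stimulation uses hNppA at 0.1 nM final; luminescence is taken at baseline and 20 min post-agonist.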
# 3T3 cytotox = NIH 3T3 cell cytotoxicity; NIH 3T3 viability, CellTiter-Glo ATP luminescence, 48-72 h; Potency, µM (doses to about 96.7 µM), for the others: at the top dose activity change, negative = cytotoxicity, actives largely listed as inhibitors; 4.3% of 94,000 active; AID 1345082; also: nearly all actives have a fitted effect of over 55% in size
#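 ATP-dependent luminescence (CellTiter-Glo) served as the viability signal for NIH 3T3 cells treated with compound for 48 or 72 hr at 37 °C.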
# An asterisk follows results filed as active; i = inactive; u = inconclusive; x = no result shown; [ ] = another dose, or the depositor's remark. Unless noted, calls follow the shape of the dose curve; as a rule, active = well fitted curve in the direction sought with a large enough effect; inconclusive = small, poorly fitted or top-dose-only effect, or another doubt; inactive = no such curve, though single readings can be large; an effect the other way counts as inactive or inconclusive. % is scaled to controls: 0 for no effect and ±100 for the full control effect; potency is read from the fitted curve at half-maximal effect.
SMILES,FLuc inh,HEK293 tox,hNpr1 antagonist,3T3 cytotox
CCNC(=O)N1CCCC(c2noc(COc3ccccc3F)n2)C1 (stereo not drawn),35µM*,-4%,1%,-17%
COCC(=O)N(C1CCOCC1)C1CCN(C(=O)Cc2ccc(OC)cc2)CC1,i,18%,2%,-2%
COCCn1c(=O)n([C@H]2CCCN(C(=O)Cc3cccc(F)c3)C2)c2ncccc21,i,i,7%,3%
COc1ccc(-c2nc3cnccn3c2NCCC(=O)O)cc1,35µM*,4%,0%,-2%
CCN(CCN(C)C)C(=O)c1ccc2c(c1)C(O)CCCCCN2CCOC (stereo not drawn),i,u,6%,-8%
O=[S+]([O-])(Nc1cc(C2CC2)nn1-c1ccccc1)c1ccccc1,x,-13%,x,u
O=C(O)CSCC(=O)N[C@H]1C[C@H]2C(=O)Nc3ccc(-c4cccs4)cc3C(=O)N2C1,i,-17%,3%,-20%
CC(=O)Nc1cccc(C(=O)N2CCC(n3cc(-c4nc(C5CC5)no4)nn3)C2)c1 (stereo not drawn),i,-3%,3%,-19%
CN1CCCCCC(O)c2cc(C(=O)N3CCN(Cc4ccccc4)CC3)ccc21 (stereo not drawn),i,56µM*,-24%,u
CC1=C(C(=O)NCC2CCCCC(=O)N2)C2(CCCCC2)OC1=O (stereo not drawn),x,-10%,x,-13%
COc1ccccc1NC(=O)c1cnc(-c2ccc(F)cc2)nc1-c1ccncc1,i,1%,-14%,i
CCCCn1c(=O)c(C(=O)NCCc2ccccc2)nc2cccnc21,x,45µM*,x,u
COc1ccc(NC(=O)c2cnc3c(c2)N(C(=O)Cc2ccc(C(C)C)cc2)CCC3)cc1OC,i,32µM*,u,u
CC(C)C(=O)N1Cc2ccccc2CC2(CCN(Cc3ccncc3)C2)C1 (stereo not drawn),x,-29%,x,-20%
COc1ccc(-c2noc([C@@H]3CCCN3C3CCCCC3)n2)cn1,i,u,-3%[70.6 µM],u
COc1ccc(-c2ccc(C(=O)N3CCCC3)cc2)nn1,x,25µM*,x,18µM*
COc1ccc(F)cc1-c1cccc(C(=O)NCCNC(=O)c2ccc(Cl)cc2)c1,x,45µM*,x,u
O=C(NCC(F)F)c1cc(-c2cccc(C(F)(F)F)c2)c2cccn2n1,x,35µM*,x,u
COc1ncccc1-c1nc(-c2c(C)noc2C)cc2c1cc(-c1ccccc1)n2C,i,28µM*,-24%[70.6 µM],25µM*
CC(=O)Nc1cccc(-c2cc(-c3c(C)noc3C)c3cncn3c2)c1,i,u,-20%[70.6 µM],u
Cc1ccc(CNC(=O)N2CC(Oc3cccc(-c4nc(C)no4)c3)C2)cc1,i,45µM*,-13%,u
C[C@H](O)C(=O)N1CCc2ccc(S(=O)(=O)NCCOc3ccccc3)cc2C1,i,u,-1%,-14%
CNC(=O)C1CCCN(Cc2cccc(-c3ccccc3OC)c2)C1 (stereo not drawn),x,u,x,-25%
Cc1ccccc1C(=O)N1CCCC(C(=O)N2CCC(c3nc4ncccc4[nH]3)CC2)C1 (stereo not drawn),x,0%,x,-13%
Cc1ccccc1OCc1nc(C2CN(C(=O)Cc3c[nH]c4ccccc34)C2)no1,i,u,u,u
SMILES,FLuc inh,HEK293 tox,hNpr1 antagonist,3T3 cytotox
CC(=O)N1CCC(NC[C@@H]2C=C(C)[C@H](Cc3nc4ccc(F)cc4[nH]3)C[C@H]2C(C)C)CC1,i,u,-2%,79µM*
CCN1C[C@H]2COc3cc(OC)ccc3[C@H]2N(C(=O)c2ccccc2OC)CCC1=O,x,-15%,x,u
COCCCNC(=O)c1cnc2n[nH]c(-c3ccccc3)c2n1,i,100µM*,-6%[70.6 µM],u
O=C(NC1CCCN(c2cc(-c3ccc(F)cc3)[nH]n2)C1)c1ccc(F)c(F)c1 (stereo not drawn),i,45µM*,-28%,u
O=C(Nc1ccc(F)cc1)c1cccn2cncc12,45µM*,u,-1%[70.6 µM],-27%[138 µM]
Cc1nn(-c2ccccc2)c2c1C(C(C)C)N(C1CCN(C(=O)c3ccc(C(F)(F)F)cc3)CC1)C2=O (stereo not drawn),x,3%,x,0%
Cc1ccccc1C(=O)NC1CCN(CCn2nc3n(c2=O)CCCC3)C1 (stereo not drawn),x,i,x,-10%
Cc1nc2c(c(-c3ccc(O)cc3)n1)CN(Cc1ccc(C(F)(F)F)cc1)CCC2,i,32µM*,u,u
c1ccc(-c2ccnc(NCCOc3cccc4cccnc34)n2)nc1,i,u,-5%,u
O=C(NCc1cccc(C(F)(F)F)c1)c1cn2cc(-c3ccccc3)sc2n1,x,45µM*,x,-26%
COC(=O)[C@@H]1Cc2c([nH]c3ccccc23)[C@H]2C[C@@H](N3CCOCC3)C[C@@H](c3ccc(OC(F)(F)F)cc3)N21,i,u,2%,45µM*
CCN1c2cc(C(=O)Nc3ccc(C)c(F)c3)ccc2C(=O)N2CCCC21 (stereo not drawn),i,-18%,5%,-20%
O=C1c2c(nc(COc3ccc4c(c3)OCO4)n2Cc2ccccc2)NCCN1CCOc1ccccc1,i,40µM*,-28%,u
COc1ccccc1CC(=O)Nc1cccn2nc(C(C)C)nc12,i,u,1%,-29%
O=C1NCc2ccccc2CC12CCCCN2Cc1ccsc1 (stereo not drawn),x,-30%,x,-8%
O=C(Nc1cnc(-c2cccc(Cl)c2)nc1)c1nccc2ccccc12,i,u,-15%,u
O=C(NCc1cccc(Cl)c1)C1CCN(c2nccc(Nc3ccccc3Cl)n2)CC1,x,u,x,-14%
Cc1nc(CCC(=O)NCc2cc(Cl)cc3c(C)c(-c4ccccc4)[nH]c23)n[nH]1,32µM*,u,-1%,u
O=C(NCc1ccccn1)c1ccc(-c2ccc(N3CCCCC3)nc2)cc1,u,22µM*,-26%,u
Cc1cc(Cn2cc3c4c(cccc42)[C@H](CC(C)C)N[C@H](C(=O)NCc2ccc(C)o2)C3)no1,i,32µM*,-2%,u
Cc1ccc(C(=O)NCCn2cccc2-c2nc(-c3ccc4c(c3)OCO4)no2)cc1,u,-22%,-14%,-11%
Cn1ncc2c(C(=O)NCc3ccccc3)cc(-c3cccc(F)c3)nc21,x,40µM*,x,u
CC1=C[C@@H](CC#N)[C@H](C(C)C)C[C@H]1CC(=O)N1CCC(C)CC1,i,71µM*,-14%[70.6 µM],u

# Screening data from PubChem.
